Among all 220,000 compounds or so, about 2,400 (1.1%) were called active. A call without a number means that no potency is given here. Another 7% or so got no clear call; they are omitted. Calls follow the shape of the dose curve; as a rule, active = well fitted inhibition curve with a large enough effect; inconclusive = small, poorly fitted or top-dose-only effect, or effect the other way; inactive = no such curve, though single readings can be large or run the other way. This excerpt belongs to a sample that is enriched for actives.

Data on 53 molecules can be found in PubChem BioAssay AID1688 (National Center for Advancing Translational Sciences (NCATS), 2009).
Potency is read from the fitted curve at half-maximal effect.

This assay is described as follows: qHTS Multiplex Assay to Identify Dual Action Probes in a Cell Model of Huntington: Aggregate Formation (GFP). Also: nearly all actives have a fitted effect of over 60% in size. The conditions noted are these: PC12 HttQ103-GFP aggregates, Acumen cytometry, 40 h; series mostly up to 9.22 µM. The gist of the method: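 Huntingtin Q103 exon 1–GFP aggregates in induced PC12 cells (100 nM tebufenozide) were quantified by cytometry from lysates, with compounds dosed in titration.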
As to `Oc1ccc(Br)cc1C=Nc1ccc2[nH]ncc2c1`, the Potency result was “inactive”.

Regarding `COC(c1ccccc1)(c1ccccc1)C(Oc1nc(C)cc(C)n1)C(=O)O` (stereo not drawn), the Potency result is “inactive”.

Turning to `Cc1ccc(C(O)P(=O)(OC(C)C)c2ccc(N(C)C)cc2)cc1` (stereo not drawn), the Potency entry is “inactive”.

Turning to `COc1cccc(/C=N/NC(=O)c2cccc([N+](=O)[O-])c2)c1OS(=O)(=O)c1ccc(C)cc1`, the Potency result is “inactive”.

As to `Cc1oc2c(c1C(=O)N1CCOCC1)C(=O)c1ccccc1C2=O`, the Potency was 10 µM (active).

`O=[N+]([O-])c1cc(Br)c(O)c(/C=N/Nc2nc3ccccc3s2)c1`: the Potency is 5.01 µM (active).

Take `c1ccc2c(c1)OCC(CNc1ncnc3nc[nH]c13)O2` (stereo not drawn): the Potency entry was “inactive”.

With `CCNc1nc(Oc2ccc(C(=O)OC)cc2)nc(N2CCOCC2)n1`, the Potency result was “inactive”.

For the molecule `CCOc1cccc(NC(=O)CC#N)c1`, the Potency is 1.78 µM (active).

On to `COc1ccc(Nc2nc(-c3ccccc3)cs2)cc1`, for which the Potency entry was “inactive”.

Consider `O=C(CS(=O)(=O)c1ccc(C(F)(F)F)cn1)NNC(=O)c1ccccc1`, for which the Potency result was “inactive”.

For `O=C1C2C3C=CC(C4CC34)C2C(=O)N1/N=C/c1ccc(-c2ccccc2[N+](=O)[O-])o1` (stereo not drawn), the Potency was 25.1 µM (active).

Consider `CCCC(=O)Nc1nnc(-c2ccccc2)o1`, for which the Potency result is “inactive”.

As for `COc1ccc(-c2cc(C(F)(F)F)nc(SCCC(=O)NCc3ccco3)n2)cc1`, the Potency entry was “inactive”.

As to `O=C(CSc1nc2[nH]ncc2c(=O)n1-c1ccccc1)N1CCCc2ccccc21`, the Potency entry is “inactive”.

Consider `COc1ccc(-c2cc(C(F)(F)F)nc(SCC(=O)Nc3ccc4c(c3)OCO4)n2)cc1OC`, for which the Potency result is “inactive”.

On to `OCCCNc1nccc(-c2cc(Nc3cccc(Cl)c3)ncn2)n1`, for which the Potency is 0.794 µM (active).

Take `c1coc(CNc2ncnc3ccccc23)c1`: the Potency was 7.94 µM (active).

For `CN(c1ccccc1)S(=O)(=O)c1cc(C(=O)Nc2nc3ccccc3[nH]2)ccc1Cl`, the Potency is 11.2 µM (active).

For the molecule `O=C(NNC(=O)c1cnccc1C(F)(F)F)c1ccc(Cl)cc1`, the Potency entry was “inactive”.

For the molecule `O=C(NCc1cccnc1)C(=O)Nc1nc(-c2ccccc2)cs1`, the Potency entry is “inactive”.

In the case of `COc1ccc(NC(=O)C(Br)C(C)C)cc1` (stereo not drawn), the Potency is 0.891 µM (active).

As to `COc1ccc(NC(=S)NCCNC(C)=O)cc1`, the Potency entry is “inactive”.

On to `CC(=O)c1ccc(NC(=S)NC(=O)CC(C)C)cc1`, for which the Potency result is “inactive”.

Consider `O=C(CNC(=O)c1ccc(-c2ccccc2)cc1)OCc1ccc(Cl)cc1`, for which the Potency result is “inactive”.

On to `CC(C)=NN1C(=O)c2ccccc2NC1(C)C`, for which the Potency result was “inactive”.

Turning to `COc1ccc(C(=O)NC(=S)NNC(=O)CCc2ccccc2)cc1`, the Potency result was “inactive”.

Consider `CCC(=O)/C=C1\Sc2ccccc2N1CC`, for which the Potency entry is “inactive”.

Regarding `CC(=O)NC(=S)Nc1ccc(NC(=O)c2cccnc2)cc1`, the Potency result is “inactive”.

In the case of `CC(=O)c1cccc(NC(=O)Nc2ccc(C)cc2)c1`, the Potency result was “inactive”.

Regarding `CSc1nc2ccc(NC(=O)c3c(F)cccc3F)cc2s1`, the Potency result is “inactive”.

`O=C(Nc1nc2ccc([N+](=O)[O-])cc2s1)c1ccncc1`: the Potency result is “inactive”.

Consider `O=C(NC(=O)c1ccccc1N1CCCCC1)Nc1ccc(Br)cc1`, for which the Potency result is “inactive”.

As for `COc1ccccc1CNC(=O)CCn1c(=O)sc2ccccc21`, the Potency entry was “inactive”.

In the case of `Cc1ccc(CSc2nnc(-c3cnccn3)n2C)cc1`, the Potency result is “inactive”.

Turning to `O=C(NCC1CCCO1)c1ccccc1-c1nc(-c2ccccc2Cl)no1` (stereo not drawn), the Potency entry is “inactive”.

Consider `FCOC(C(F)(F)F)C(F)(F)F`, for which the Potency entry was “inactive”.

Consider `O=C(NCCCn1ccnc1)C(=O)NCC1OCCN1S(=O)(=O)c1cc(F)ccc1F` (stereo not drawn), for which the Potency entry was “inactive”.

On to `Cc1nc(CNS(=O)(=O)c2cc([N+](=O)[O-])ccc2C)cs1`, for which the Potency result is “inactive”.

`Cc1ccc(C(=O)NNc2ncnc3ccccc23)cc1`: the Potency entry is “inactive”.

For `CCOC(=O)N1CCN(C(=O)c2ccc(S(=O)(=O)c3ccc(C)cc3)c(NC(C)=O)c2)CC1`, the Potency entry is “inactive”.

Regarding `CCCCSc1nc2ccccc2[nH]1`, the Potency entry is “inactive”.

`COc1ccc(Cn2c(=O)sc3ccccc32)cc1OC`: the Potency is 0.631 µM (active).

Regarding `COc1ccc(S(=O)(=O)Nc2cccnc2)c(Cl)c1Cl`, the Potency result was “inactive”.

In the case of `COc1ccc(-c2nn(C)c(=O)c3ccccc23)cc1NC(=O)COc1ccccc1`, the Potency result was “inactive”.

In the case of `Brc1ccc(-c2n(-c3ccccn3)c3ccccc3[n+]2-c2ccccn2)cc1`, the Potency result was “inactive”.

On to `Brc1ccc2c(c1)[C@H]1OCC[C@H]1[C@@H](c1cccs1)N2`, for which the Potency result was “inactive”.

Regarding `Cc1ccc(NS(=O)(=O)c2ccc(N/N=C/c3ccccc3OCC(=O)O)c([N+](=O)[O-])c2)c(C)c1`, the Potency result is “inactive”.

For `CCCCNc1nc2c(c(=O)[nH]c(=O)n2C)n1CCOc1ccccc1`, the Potency result is “inactive”.

On to `COc1ccc(-c2nc3cc([N+](=O)[O-])ccc3o2)cc1OC`, for which the Potency entry was “inactive”.

Take `CCOC(=O)c1cc2n(c1N)-c1ccccc1C2=O`: the Potency entry is “inactive”.

Turning to `Cn1nc(C(F)(F)F)c(-c2ccc(F)cc2)c1NC(=O)CSCC(=O)O`, the Potency entry was “inactive”.

With `CC(=O)c1sc(NC(=O)c2ccc(C)cc2)nc1C`, the Potency entry is “inactive”.
